Results taken from PubChem BioAssay.
Square brackets hold non-standard residues; d marks the D form. Peptide text beside a SMILES is read from it. Phe(ol) = N[C@H](CO)Cc1ccccc1; Aib = CC(C)(N)C(=O)O

Test: chitosan synthesis blockers in C. neoformans – flow cytometry, Cibacron Brilliant Red staining (AID 1347148);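 also: compound exposure lasted three days at 37 degrees C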
Settings: Cryptococcus neoformans chitosan, active compounds read low; at 10 µM unless noted; call rule not given here

Fold fluorescence, inactive:
COC(=O)/C=C/c1ccc(C(=O)NCC(=O)N[C@@H](CCC(=O)OC)C(=O)N[C@@H](CC(C)C)C(N)=O)cc1 4.66 [at 96.4 µM]
NC1=NC2C(N=C(Br)N2C2O[C@H]3COP(=O)(O)O[C@@H]3[C@@H]2O)C(=O)N1 (some centres not stated) 4.24 [at 117.3 µM]
Nc1cc(N2CCCCC2)nc(N)[n+]1OS(=O)(=O)[O-] 3.52 [at 172.8 µM]
Clc1ccc2ncnc(NCc3ccc4c(c3)OCO4)c2c1 6.11 [at 159.4 µM]
COC(=O)CNC(=O)C(=O)OC 3.39
CC(=O)NC(C)(C)C(=O)N1CCC[C@H]1C(=O)NC(C)(C)C(=O)N[C@@H](C)C(=O)NC(C)(C)C(=O)N[C@@H](C)C(=O)N[C@@H](CCC(N)=O)C(=O)NC(C)(C)C(=O)N[C@H](C(=O)NC(C)(C)C(=O)NCC(=O)N[C@@H](CC(C)C)C(=O)NC(C)(C)C(=O)N1CCC[C@H]1C(=O)N[C@H](C(=O)NC(C)(C)C(=O)NC(C)(C)C(=O)N[C@@H](CCC(=O)O)C(=O)N[C@@H](CCC(N)=O)C(=O)N[C@H](CO)Cc1ccccc1)C(C)C)C(C)C (Ac-[Aib]P[Aib]A[Aib]AQ[Aib]V[Aib]GL[Aib]PV[Aib][Aib]EQ[Phe(ol)]) 7.73 [at 25.5 µM]
CC(C)C[C@@H](/C=C/S(C)(=O)=O)NC(=O)[C@H](CC(C)C)NC(=O)[C@H](CC(C)C)NC(=O)OCc1ccccc1 3.84 [at 90.6 µM]
